The text below walks through data of PubChem BioAssay AID588466 (NMMLSC, 2011).

Where “and” joins values, the source holds several entries; their conditions need not be identical. Identical values can stand only once. About 30 (1%) of roughly 2,100 compounds were called active. A selection follows. Values without a mark were called inactive.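 Rule for the calls: active = compounds whose mean binding response over two repeats is below 75% of the DMSO control; inactive = the rest.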

The target in this assay is Desmoglein-3 (Homo sapiens) (UniProt P32926). Nature of the assay: blockers of pemphigus antibody–desmoglein-3 interaction – biochemical, cherry pick 1, bead-based, flow cytometry, confirmation (AID 588466).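 Note: 100% = 2% DMSO vehicle and 0% = excess soluble DSG3 blocking control.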 The note with it: Protein G beads with DSG3, scFv-GFP binding, at 10 µM, hits give low values. (In general: A flow cytometer gives signals particle by particle.)
Desmoglein-3 (Homo sapiens), sequence (P32926 whole entry, looked up): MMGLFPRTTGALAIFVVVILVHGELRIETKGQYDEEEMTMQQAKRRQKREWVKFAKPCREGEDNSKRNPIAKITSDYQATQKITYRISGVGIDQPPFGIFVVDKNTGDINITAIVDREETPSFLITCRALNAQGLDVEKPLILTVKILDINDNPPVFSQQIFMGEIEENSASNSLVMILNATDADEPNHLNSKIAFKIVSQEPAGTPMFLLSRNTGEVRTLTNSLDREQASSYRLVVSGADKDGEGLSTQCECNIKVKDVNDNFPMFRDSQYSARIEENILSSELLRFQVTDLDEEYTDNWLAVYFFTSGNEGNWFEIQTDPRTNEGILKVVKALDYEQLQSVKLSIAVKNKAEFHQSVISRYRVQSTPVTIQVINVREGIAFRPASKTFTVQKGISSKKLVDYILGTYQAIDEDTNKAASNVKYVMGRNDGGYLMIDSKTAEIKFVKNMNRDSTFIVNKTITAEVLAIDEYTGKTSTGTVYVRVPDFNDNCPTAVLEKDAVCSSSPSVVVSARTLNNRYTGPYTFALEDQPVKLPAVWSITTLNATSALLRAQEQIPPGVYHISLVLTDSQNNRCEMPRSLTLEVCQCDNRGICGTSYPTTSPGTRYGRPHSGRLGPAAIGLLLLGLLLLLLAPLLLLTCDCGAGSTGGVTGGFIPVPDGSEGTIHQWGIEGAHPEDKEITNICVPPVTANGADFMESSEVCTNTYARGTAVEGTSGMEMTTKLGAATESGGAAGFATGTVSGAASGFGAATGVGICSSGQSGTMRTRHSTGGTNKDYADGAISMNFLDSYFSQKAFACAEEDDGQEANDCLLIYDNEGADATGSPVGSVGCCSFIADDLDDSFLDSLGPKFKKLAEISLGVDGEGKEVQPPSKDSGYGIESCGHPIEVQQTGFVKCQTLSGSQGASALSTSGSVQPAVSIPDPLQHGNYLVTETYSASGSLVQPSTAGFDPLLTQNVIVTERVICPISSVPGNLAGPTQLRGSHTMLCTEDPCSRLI
Take `CCc1cc2cc3c(cc2nc1SCC(=O)Nc1cc(C)on1)OCO3`: the binding response (% of DMSO) was 103%. The same measure for `CN(C)S(=O)(=O)c1cccc(NC(=O)COC(=O)c2cc3ccccc3oc2=O)c1`: 90.6%; for `CCOc1ccc(/C(O)=C2/C(=O)C(=O)N(c3cc(C)on3)C2c2ccc(C(=O)OC)cc2)cc1` (configuration not stated): 98.1%; for `CC(C)CNC(=O)c1ccccc1NC(=O)CN(c1ccccc1)S(=O)(=O)N(C)C`: 102%. For `Clc1ccc(-[n+]2c(-c3cccc(Br)c3)[nH]c3nc4ccccc4nc32)cc1`, the binding response (% of DMSO) was 90.4%. In the case of `COc1ccc(S(=O)(=O)N2CCN(CC(=O)Nc3cc(Cl)ccc3Cl)CC2)cc1`, the binding response (% of DMSO) was 95%. As to `CC(C)c1ccccc1NS(=O)(=O)N(C)C`, the binding response (% of DMSO) was 99.3%. Turning to `CCOc1c(Br)cc(C(=O)Nc2cccc(S(=O)(=O)N3CCOCC3)c2)cc1OC`, the binding response (% of DMSO) was 102%. Consider `CC1=C(C(N)=O)C(c2cccnc2)n2nc(SCc3ccccc3Cl)nc2N1` (configuration not stated), for which the binding response (% of DMSO) was 103%. For `Cc1cc(NC(=O)CSc2nccn2-c2ccc(Cl)cc2)no1`, the binding response (% of DMSO) was 103%.

With `CC(=O)c1cc2c(cc1NC(=O)c1ccc(Cl)cc1)OCCO2`, the binding response (% of DMSO) is 87.5%. The same measure for `COc1ccc(CCn2nnnc2C(C(C)C)N2CCN(c3ncccn3)CC2)cc1OC` (configuration not stated): 96.4%; for `COc1ccc(Cl)c(NC(=O)NCCN2CCN(c3ccccc3)CC2)c1`: 67.9% (active); for `COc1cccc(-c2nc(NCc3ccco3)c3ccccc3n2)c1O`: 89.5%.

Turning to `Cc1ccc(NS(=O)(=O)c2ccc3c(c2)oc(=O)n3C)cc1F`, the binding response (% of DMSO) is 99.5%.

In the case of `O=C(Nc1nc(-c2ccccc2)c(-c2ccccc2)s1)c1ccc(S(=O)(=O)N2CCCCC2)cc1`, the binding response (% of DMSO) was 96.3%.

`COc1ccc(NC(=O)CN(C)Cc2cccs2)cc1Cl`: the binding response (% of DMSO) is 105%. Consider `CCn1cc(C(=O)NCc2cccnc2)c(=O)c2cc(F)c(N3CCN(C(=O)c4ccco4)CC3)cc21`, for which the binding response (% of DMSO) is 105%. To `O=C(CN1CCN(S(=O)(=O)c2cc(Br)ccc2Br)CC1)NCc1ccccc1Cl` belongs 108%; to `O=C(Nc1cccc(NC(=O)c2ccc(Cl)cc2)n1)c1ccc(Cl)cc1`, 100%; to `COc1ccc(Oc2nnc(-c3ccccc3)cc2C#N)cc1`, 94.9%.

Take `COc1ccc(C(=O)COc2ccc3ccc(=O)oc3c2)c(OC)c1`: the binding response (% of DMSO) was 104%. Regarding `CC(=O)C1=C(O)CC(c2ccccc2)CC1=NCCc1c(C)[nH]c2ccc(C)cc12` (configuration not stated), the binding response (% of DMSO) is 96.5%. As to `CC1C(=O)N2CCCc3cc(S(=O)(=O)N4CCC(C(N)=O)CC4)cc1c32` (configuration not stated), the binding response (% of DMSO) was 104%. For the compound `CCOc1ccccc1NS(=O)(=O)c1ccc2[nH]c(=O)[nH]c2c1`, the binding response (% of DMSO) was 89.3%. `COc1ccc(C2=Nn3c(nnc3-c3ccccc3Cl)SC2)cc1OC1CCOC1` (configuration not stated): the binding response (% of DMSO) is 91.3%. As to `CCCCSc1nnc(-c2ccc(NC(=O)CCc3ccccc3)cc2)n1C`, the binding response (% of DMSO) is 104%. Turning to `COC(=O)c1oc2ccc(Cl)cc2c1NC(C)=O`, the binding response (% of DMSO) was 100%. `CN1CCN(Cc2nc3ccccc3c(=O)n2Cc2nc(-c3ccc([N+](=O)[O-])cc3)cs2)CC1`: the binding response (% of DMSO) was 103%.

In the case of `O=C(COc1ccccc1Cl)NCCNC(=O)c1ccccn1`, the binding response (% of DMSO) is 101%. With `CCOc1ccc(NC(=O)c2nc(SCC)ncc2Cl)cc1`, the binding response (% of DMSO) is 101%. On to `CN(CCC1CCOCC1)C(=O)C1CCC(=O)N(CCc2ccccc2)C1` (configuration not stated), for which the binding response (% of DMSO) was 101%. To `C[C@H](CO)N1C[C@H](C)[C@@H](CN(C)Cc2ccc(-c3ccccc3)cc2)Oc2c(NS(=O)(=O)c3cn(C)cn3)cccc2C1=O` belongs 98.2%; to `CC(=O)Nc1ccc(S(=O)(=O)NCc2ccc3c(c2)cc(C)n3C)cc1`, 99.3%; to `O=C(CSc1nc(=O)[nH]c2c1CCCC2)Nc1ccc(F)cc1F`, 106%. The same measure for `CCSc1nnc(NC(=O)CSc2nnc(CNC(=O)c3ccc(OC)cc3)o2)s1`: 102%; for `COc1ccc(NC(=O)Cn2nnc(C(=O)NCc3ccccc3)c2N)cc1Cl`: 76.4%. To `C=CCNc1nc(-c2cccc(OC)c2O)nc2ccccc12` belongs 92.4%; to `Cc1ccc(NC(=O)Cc2ccc([N+](=O)[O-])cc2)c(Br)c1`, 95.5%; to `CCN(CC)CC(=O)NN=C(c1ccccc1)c1ccccc1`, 100%. Consider `Cc1cc(=O)oc2cc(OCC(=O)OCC(=O)Nc3ccccc3Br)ccc12`, for which the binding response (% of DMSO) is 112%. In the case of `CCn1nc(C(=O)OCc2c(C)noc2C)c2ccccc2c1=O`, the binding response (% of DMSO) is 104%. To `Cc1ccc(NC(=O)Nc2ccc3c(c2)OCO3)nc1` belongs 101%; to `COc1cccc(C(=O)NCc2ccc3c(c2)cc(C)n3C)c1`, 109%. As for `Cc1ccc(Cn2cnc3c(nnn3Cc3ccc(Cl)cc3)c2=O)cc1`, the binding response (% of DMSO) was 90% and 97.5%. Turning to `O=C(CCCCCCN1C(=O)c2ccccc2C1=O)NC1CCCCC1`, the binding response (% of DMSO) was 105%.

As to `COC(=O)c1ccc(NC(=O)COc2ccc3c(c2)OCO3)cc1`, the binding response (% of DMSO) is 102%. With `O=C(Oc1cccc(C(=S)N2CCOCC2)c1)c1ccccc1`, the binding response (% of DMSO) was 94.4%. Regarding `Cc1cc2oc(=O)cc(-c3ccccc3)c2c(C)c1-c1ccc(F)c(Cl)c1`, the binding response (% of DMSO) was 105%. Turning to `Clc1ccc(-n2ncc3c(NCc4cccnc4)ncnc32)cc1Cl`, the binding response (% of DMSO) was 91.8%. The same measure for `C=C(Br)CN1[C@@H](Cc2ccccc2)[C@H](O)[C@@]23C=C[C@@H](C[C@@H]2S1(=O)=O)O3`: 101%; for `CCOC(=O)c1nn(-c2ccccc2)c(=O)c2c(NC(C)=O)scc12`: 111%. Regarding `CCN1CCN(c2ccc(S(=O)(=O)N3CCOCC3)cc2NC(=O)CCSC)CC1`, the binding response (% of DMSO) is 105%. Regarding `CC(=O)c1ccc(NC(=O)Cn2cnc(S(=O)(=O)N3CCC(C)CC3)c2)cc1`, the binding response (% of DMSO) is 98.2%. Take `CCOc1ccc(-n2nc3ccc(NC(=O)c4ccc5c(c4)OCCO5)cc3n2)cc1`: the binding response (% of DMSO) was 85.4%.

On to `O=C(CNC(=O)c1ccc(Br)cc1)N=Nc1c(O)[nH]c2ccc([N+](=O)[O-])cc12`, for which the binding response (% of DMSO) is 100%. Turning to `COCC(C)n1c(C)cc(C(=O)COC(=O)c2nn(C)c(=O)c3ccccc23)c1C` (configuration not stated), the binding response (% of DMSO) is 98.2%. `O=C(Nc1ccc(NS(=O)(=O)c2ccccc2)cc1)c1ccc(Cl)cc1`: the binding response (% of DMSO) was 49.9%. In the case of `COc1ccc(CNC(=O)C(C)n2nc(C)c3c(C)n(-c4ccccc4)nc3c2=O)c(OC)c1` (configuration not stated), the binding response (% of DMSO) is 95.7%. To `CCN(CC)c1ccc(/C=N/N2C(=O)c3ccccc3C2=O)cc1` belongs 102%. `Cc1ccc(/C=N/N2CCN(c3ccc(Cl)cc3)CC2)o1`: the binding response (% of DMSO) is 101%. To `Cc1cc(C)n2c(SCC(=O)N3CCN(S(=O)(=O)c4ccc(Cl)cc4)CC3)nnc2n1` belongs 92.2%; to `CN(C)c1nc(N)ncc1-c1ccc(Oc2ccccc2)cc1`, 83.8%; to `COc1ccc(CNS(=O)(=O)c2cn(C)c(=O)n(C)c2=O)cc1`, 95%. With `CN(c1ccccc1)S(=O)(=O)c1cccc(NC(=O)C2=NNC(=O)CC2)c1`, the binding response (% of DMSO) was 98.4%. The same measure for `CC(C)[C@H](NC(=O)N1c2ccccc2NC(=O)[C@@H]1C(C)C)C(=O)N[C@@H](Cc1c[nH]c2ccccc12)C(=O)O`: 105%; for `O=C(O)C1(Nc2ccc(Br)cc2)CCCC1`: 98.6%. Take `COc1ccc(CCNC(=O)COc2cccc(-n3cnnn3)c2)cc1`: the binding response (% of DMSO) was 108%. Consider `CCOc1cccc(C(=O)Nc2ccc(N3CCN(S(C)(=O)=O)CC3)cc2)c1`, for which the binding response (% of DMSO) was 90.8%. As to `C=CCn1c(O)c(C2=c3ccccc3=NC2=O)s/c1=N/c1nccs1`, the binding response (% of DMSO) was 71.7%. In the case of `FC(F)(F)c1cc(-c2ccco2)nc(NCCc2ccccc2)n1`, the binding response (% of DMSO) was 106%. Consider `Cc1ccc(C)c(N2CCN(C(=O)Cc3cn(C)c4ccccc34)CC2)c1`, for which the binding response (% of DMSO) is 104%.

On to `COc1ccc(CNC(=O)c2ccc(Cl)c(NC3=NC4CS(=O)(=O)CC4S3)c2)cc1` (configuration not stated), for which the binding response (% of DMSO) is 104%.

On to `COc1ccc(NC(=O)c2cc(-c3ccco3)nc3ccccc23)cc1`, for which the binding response (% of DMSO) was 74.5%. Regarding `Cc1nc(SCc2nc3c([N+](=O)[O-])cccc3[nH]2)c2oc3ccccc3c2n1`, the binding response (% of DMSO) is 108%. For `COc1ccc(S(=O)(=O)N2CCCCCC2)cc1NC(=O)CCNC(=O)c1ccc(Cl)cc1`, the binding response (% of DMSO) was 107%. Regarding `CC(=O)c1c(C)[nH]c(C(=O)NCc2ccc(Cl)cc2)c1C`, the binding response (% of DMSO) is 105%. The same measure for `CSc1ccccc1OCc1cc(C(=O)N2CCN(Cc3nccn3C)CC2)no1`: 106%; for `COc1ccc(-c2ccc(-c3nc4c(c(=O)[nH]c(=O)n4Cc4ccccc4)n3C)o2)c([N+](=O)[O-])c1`: 87.1%. As for `COC(=O)[C@]1(C)N[C@H](CN(C)C(=O)Nc2ccc(OC)cc2)[C@@H]2C(=O)N(C)C(=O)[C@@H]21`, the binding response (% of DMSO) was 95.3%.

As to `CC(=O)c1cccc(N(C(=O)CNC(=O)c2cccs2)C(C(=O)NCC2CCCO2)c2ccccc2)c1` (configuration not stated), the binding response (% of DMSO) is 102%. `COc1ccc(CC(=O)OCC(=O)NCc2ccc3c(c2)OCO3)cc1OC`: the binding response (% of DMSO) is 99.5%. `O=C(CN1CCN(S(=O)(=O)c2ccccc2)CC1)Nc1cccc(C(F)(F)F)c1`: the binding response (% of DMSO) was 110%. In the case of `CCCOC(=O)CSc1nc(N)c(C#N)c(CC)c1C#N`, the binding response (% of DMSO) is 108%. On to `CCOC(=O)Cc1csc(NC(=O)COc2ccccc2)n1`, for which the binding response (% of DMSO) was 99.8%. Turning to `Cc1ccsc1-c1nc(-c2ccccc2)c(-c2ccccc2)[nH]1`, the binding response (% of DMSO) is 77.9%. `C[C@H]1COC(=O)[C@@H](Cc2ccc(F)cc2)CC/C=C/C[C@@H](CC(=O)N(CCO)Cc2ccccc2)C(=O)N1`: the binding response (% of DMSO) was 104%.
